AI-2 QS mod – Vibrio harveyi AI-2 quorum sensing modulation; Vibrio harveyi JMH597 AI-2 luminescence/OD600 ratio, 9 h; hits give low values; strain lacks LuxN and CqsS sensors; 0 = neutral-control median; activity change, % at 7.5 µM; 300,000 tested, 0.4% active; AID 2094; in the data active means activity change below about -75%, passing the limit was not always enough; inconclusive means no clear call, values can overlap the other calls;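 further: luminescence divided by OD600 gain over 9 h not by final OD600 alone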
Mot1-301 SUMO – blocks SUMOylation pathway, rescuing yeast Mot1-301 growth; S. cerevisiae Mot1-301 growth rescue, ATP luminescence, 38.5C; percent above DMSO median, 100 means doubled; growth rescue, % at 18.8 µM; 320,000 tested, 1% active; AID 2716;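 active means every valid replicate shows activation above 250% relative to neutral control wells; inactive means the rest, any valid replicate at or below 250%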;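 further: OY570 slx delta 5 strain wells were the positive control but not used for scaling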
HIF act – HIF pathway transcriptional activation; U2OS HRE-luciferase reporter, luminescence; normalized: DMSO 0%, desferrioxamine 100%; activation, % at 7.5 µM (by protocol); 300,000 tested, 0.32% active; AID 1910;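 active means mean activation of at least 10% of the iron chelator positive control signal, with at least half of replicates also reaching 10%; inconclusive means mean and replicate majority disagree about reaching 10%; inactive means mean and most replicates under 10%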
ALR inh – human ALR oxidase inhibition via reduced H2O2. P55789. purified ALR, DTT oxidation, H2O2 HRP-luminol luminescence. inhibition, % (no concentration beside the values). 290,000 tested, 3.8% active. AID 485317;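 active means mean replicate inhibition above about 79%, with every replicate also reaching it, limit read from the data; inconclusive means only one of the two criteria met; inactive means mean below limit and not every replicate reaching it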
Target sequence (P55789 whole entry, looked up): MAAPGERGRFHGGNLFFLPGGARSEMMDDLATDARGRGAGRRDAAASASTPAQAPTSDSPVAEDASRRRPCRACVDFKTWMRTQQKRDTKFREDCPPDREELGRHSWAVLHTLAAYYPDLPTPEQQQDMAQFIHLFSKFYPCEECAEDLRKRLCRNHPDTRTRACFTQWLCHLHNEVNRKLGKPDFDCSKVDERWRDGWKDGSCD
The depositor's hits bear a star; u = inconclusive; x = not tested or not shown. Rows were chosen to be rich in hits. Some 4.8% of all compounds tested hit in one or more screens of this group.

SMILES | AI-2 QS mod | Mot1-301 SUMO | HIF act | ALR inh
COc1ccc2nc3ccccc3nc2c1N | x | -4.3 | 4.6 | 99.2*
CCc1c(C)nc(N2CCN(c3cccc(OC)c3)CC2)[nH]c1=O | 13.4 | -1.9 | -1.7 | 97.9*
CCOC(=O)C(=O)N/N=C/c1ccc(F)cc1 | 15.5 | -7.8 | -0.2 | -10.9
CC1SC(=S)N(c2ccc(N(C)C)cc2)C1=O (stereo unspecified) | 7.7 | 5.3 | 0.0 | 98.7*
CC(C)Cc1nnc(NC(=O)c2ccc(N3CCCC3=O)cc2)s1 | x | 285.5* | 0.5 | -1.3
CSc1ncc(Cl)c(C(=O)C(C#N)c2nc3c(C)cc(C)cc3c(=O)[nH]2)n1 (stereo unspecified) | 45.9 | 11.9 | -0.2 | 86.4*
COC(=O)Cn1c(=NC(=O)c2ccc([N+](=O)[O-])s2)sc2cc(Br)ccc21 | 40.1 | -0.2 | 2.0 | 98.0*
c1ccc(N2CCN(c3nc4cc5c(cc4s3)OCO5)CC2)cc1 | 9.6 | -0.4 | 2.8 | x
Cc1ccsc1/C=C1\SC(N)=NC1=O | 14.2 | -20.3 | 0.6 | -9.4
Cc1ccc(/C=C2\C(=N)N3N=C(CC(=O)N4CCOCC4)SC3=NC2=O)o1 | 22.7 | 1.8 | 0.5 | 91.5*
Cc1nc(SCc2cccnc2)[nH]c(=O)c1C | 30.3 | -15.6 | 0.3 | 98.6*
COc1ccccc1NCCC(=O)OCC(=O)NC1CCCCCC1 | 9.6 | -13.3 | -0.1 | 98.8*
COc1ccc(N2CCN(C(=O)CN(C)S(=O)(=O)c3cccs3)CC2)cc1 | x | 1.5 | 0.1 | 98.6*
Cc1c(C(=O)NNC(=S)Nc2ccc(S(N)(=O)=O)cc2)oc2ccccc12 | -1.2 | -9.6 | 0.2 | 99.0*
Cc1cccc(NCc2ccc(Br)cc2)n1 | 22.0 | -2.0 | 3.8 | -7.9
O=C(Nc1ccc2snnc2c1)N1CCSCC1 | 8.6 | -4.1 | -0.4 | 92.9*
COc1ccc(/C=N\Nc2ccccc2[N+](=O)[O-])c(C(=O)O)c1OC | -0.9 | 974.0* | 0.7 | x
CCOc1cccc(C(=O)Nc2ccc3c(c2)OCCO3)c1 | 8.2 | -13.2 | -6.5 | 0.1
CC(=O)Nc1ccc(S(=O)(=O)N(C)c2ccc(OCCOc3ccccc3F)cc2)cc1 | x | 3.8 | x | -4.9
CCOC(=O)C(=O)Nc1nccs1 | 13.5 | 263.6 | -0.2 | x
O=S(=O)(Nc1c(O)ccc2ccccc12)c1ccccc1 | 1.7 | -14.5 | 0.0 | 58.2
COc1cccc(C2c3[nH]c4ccccc4c3C[C@H]3C(=O)N(CCCCCO)CC(=O)N23)c1 (stereo partly specified) | 9.1 | -7.9 | -0.6 | 98.0*
C=C(C)Cn1c(CN(C)Cc2ccccc2)nc2c1c(=O)n(C)c(=O)n2C | -3.9 | -5.6 | -0.8 | 4.9
COc1ccccc1NCCC(=O)OCC(=O)Nc1ccccc1F | x | 6.0 | x | 99.2*
Cc1ccc(-n2[nH]c(C)c(C=Nc3ccc4[nH]c(=O)[nH]c4c3)c2=O)cc1 | 5.9 | -21.8 | -1.0 | 6.7
SMILES | AI-2 QS mod | Mot1-301 SUMO | HIF act | ALR inh
CN1CCc2c(sc(NC(=O)c3ccc([N+](=O)[O-])o3)c2C(N)=O)C1 | -102.5* | -18.3 | -2.4 | -10.0
COc1ccc(-n2nc3c(c2NC(=O)c2ccc4c(c2)OCO4)CS(=O)(=O)C3)cc1 | 18.1 | 5.2 | -0.3 | -19.7
O=C(Nc1cccc(-c2cn3ccccc3n2)c1)C1CC1 | 10.1 | x | 37.3* | 64.2
COc1ccc(-n2c(C)cc(C(=O)CN3C(=O)c4ccccc4C3=O)c2C)cc1 | 1.0 | 75.9 | 0.3 | -18.6
O=Cc1ccc(C(=O)OCC(=O)NCc2ccco2)cc1 | x | -1.2 | x | 4.4
CCOCc1nnc(NC(=O)C2CC(=O)N(CCc3ccc(F)cc3)C2)s1 (stereo unspecified) | 20.3 | -9.5 | -0.3 | x
O=C(CCCNC(=O)/C(=C/c1ccc(Br)cc1)NC(=O)c1ccccc1)OCc1ccccc1 | 12.1 | -7.5 | -0.3 | -2.2
CC1CCN(c2ccc3nnc(CCC(=O)N4CCN(c5ccc(F)cc5)CC4)n3n2)CC1 | 18.0 | 3.4 | 0.4 | 16.5
O=C(CSc1ccccn1)Nc1cccc2ccccc12 | 16.4 | -7.9 | 0.1 | -16.1
CCN(CC)C(=O)CSc1ncnc2c1nnn2-c1ccc(F)cc1 | 22.0 | 0.5 | -0.2 | -0.5
NC(=S)NNC(=O)COc1ccccc1O | 18.6 | 86.9 | -0.1 | 89.0*
Cc1ccc(Cl)c(OCCN2CCc3ccccc3C2)c1 | 21.6 | 322.9* | -0.3 | -7.2
CCn1c(SCC(=O)Nc2cc(OC)ccc2OC)nc2c(c1=O)SCC2 | 12.8 | -10.1 | -0.4 | -10.3
COc1ccc(O)c(-c2cc(-c3ccccc3[N+](=O)[O-])[nH]n2)c1 | 2.0 | -12.4 | 1.4 | 98.8*
CC(C)(C)c1ccc(COC(=O)CN2C(=O)NC3(CCCC3)C2=O)cc1 | 13.4 | 7.6 | 0.1 | -4.1
N#Cc1c(NC(=O)CN2CCOCC2)oc(-c2ccccc2)c1-c1ccccc1 | 4.5 | -0.2 | -0.4 | 98.7*
S=c1[nH]nc(CSc2nc3ccccc3s2)o1 | u | -2.9 | 0.1 | 99.1*
CCc1ccc(C(=O)NNc2ccc(F)cc2)cc1 | -19.1 | 319.4* | 0.3 | -6.9
N#Cc1c(-c2ccccc2)nc(SCC(=O)N(c2ccccc2)c2ccccc2)[nH]c1=O | 28.5 | -5.1 | -1.2 | 98.1*
CNC(=S)NNC(=O)c1sc2cc(C(F)(F)F)cnc2c1-c1cccnc1 | -5.8 | 14.2 | -0.4 | 88.3*
Cn1c(N)c(C(=O)Nc2c(Cl)cccc2Cl)sc1=S | 30.7 | 0.5 | -0.4 | 98.6*
CCC(c1nnnn1CCOC)N(Cc1cc2c(C)cc(C)cc2[nH]c1=O)CC1CCCO1 (stereo unspecified) | 8.9 | -21.8 | -0.5 | -1.7
Cc1ccc(F)cc1NC(=O)COC(=O)C1CCN(c2ccc(C(F)(F)F)cn2)CC1 | x | 1.9 | 0.1 | -3.4
COc1cc(/C=N/NC(=O)C(=O)/C=C2\NC(C)(C)Cc3ccccc32)ccc1O | 0.9 | -5.3 | 0.4 | 82.0*
Cc1cc(O)ccc1N=Cc1c(C(F)(F)F)[nH][nH]c1=O | 15.7 | -2.5 | -0.3 | 99.0*
SMILES | AI-2 QS mod | Mot1-301 SUMO | HIF act | ALR inh
O=C1CSC(c2cccc(F)c2)N1c1ccccc1 (stereo unspecified) | 38.6 | -0.2 | -1.4 | 98.4*
COc1cc(/C=C/C(=O)OCC(=O)NNC(=O)c2cc(Cl)ccc2OC)ccc1O | x | -21.0 | x | 19.0
COc1cc(/C=C(/C(=O)c2cccs2)c2nc3ccccc3[nH]2)cc(OC)c1O | 7.4 | 8.6 | 7.4 | 99.7*
Cn1c(-c2sc3cc(C(F)(F)F)cnc3c2-c2ccccn2)n[nH]c1=S | 10.2 | -7.3 | 0.2 | 46.2
COc1ccccc1N1CCN(CCCNC(=O)C2CCCN(c3ncnc4c3nc3n4CCCCC3)C2)CC1 (stereo unspecified) | 1.0 | -8.5 | 133.6* | 5.0
O=C1CSC(c2ccccc2)N1c1ccc(F)cc1F (stereo unspecified) | 9.1 | -6.9 | -0.2 | -8.1
COc1cc(/C=N/N2CCN(Cc3ccc(Cl)cc3)CC2)cc(Br)c1O | 8.5 | 13.6 | -0.4 | 90.8*
COc1ccc(N2Cc3cccc(C(=O)NC(C)CCc4ccco4)c3C2=O)cc1 (stereo unspecified) | 18.6 | 16.7 | 0.4 | 98.5*
Cc1cccn2cc(CSc3ccccc3N)nc12 | 13.2 | -19.3 | 2.6 | 81.4*

Screening results (PubChem BioAssay)
